# Source: PubChem BioAssay (Tox21)
# Records with an inconclusive call do not appear. Entries that show only a call come without a potency. The source made the active and inactive calls. Calls follow the shape of the dose curve; as a rule, active = well fitted cell-killing curve with a large enough effect in the repeat runs; inconclusive = weak or mixed curves; inactive = flat fitted curve, though single readings scatter.
# Assay: qHTS assay to identify small molecule antagonists of the estrogen related receptor (ERR) signaling pathway from Tox21 library - cell viability counter screen (AID 1224834); also: nearly all actives have a fitted effect of over 30% in size
# Details: ERR reporter cells viability, CellTiter-Fluor, 17.5 h; series mostly up to 92.4 µM
# From the text: National Center for Advancing Translational Sciences [NCATS]
# NIH Chemical Genomics Center [NCGC]
# U.S. Environmental Protection Agency [EPA]
# National Institutes of Environmental Health Sciences [NIEHS]
# National Toxicology Program [NTP]
# U.S. Food and Drug Administration [FDA]
# Estrogen related receptors (ERRs), the first orphan nuclear receptors discovered, play an important role in the control of cellular energy metabolism. ERRs are required for high-energy production in response to the environmental challenges. ERR-alpha was also identified as an adverse marker for breast cancer progression; ERR-alpha-positive tumors have a poor prognosis. To screen and to identify environmental compounds that perturb the ERR signaling pathways could provide valuable information for potential therapeutic or preventive measures in the treatment of metabolic disease. To differentiate true ERR antagonists or agonist from cytotoxic substances, the assay is multiplexed with cell viability assay.
# Tox21 Assay Protocol Summary:
# The ERR cells were dispensed at 2,000 cells/5 ul/well in 1536-well white plates using a Multidrop dispenser. After the assay plates were incubated at a 37 C/5% CO2 incubator for 6 hours, 23 nL of compounds dissolved in DMSO, positive and negative controls or DMSO only was transferred to the assay plate by a pin tool. The plates were incubated at 37 C for 17.5 hours. 1 ul/well of CellTiter-Fluor reagent was added into the assay plates using a Flying Reagent Dispenser. After 30-minute incubation at 37 C/5% CO2, the fluorescence intensity in the plates was measured using a ViewLux plate reader.
# Potency is read from the fitted curve at half-maximal effect.
SMILES,Potency,"viability change, negative = cytotoxic"
CCOC(=O)[C@H](O)[C@@H](O)C(=O)OCC,inactive,
CC(c1cc(C(C)(C)C)cc(C(C)(C)C)c1O)c1cc(C(C)(C)C)cc(C(C)(C)C)c1O,inactive,
SC1CCCCC1,inactive,
CCCCCc1ccc(O)cc1,inactive,
COc1c(Br)cc(Br)c(C)c1Br,inactive,
Cc1c[nH]c(=O)[nH]c1=O,inactive,
COc1cc(C(C)C)ccc1C,,2.54% [at 19 µM] (inactive)
C=CC(C)(C)O,inactive,
C=Cc1ccc(O)c(OC)c1,inactive,
CN[C@H]1CC[C@@H](c2ccc(Cl)c(Cl)c2)c2ccc(S(N)(=O)=O)cc21,68.6 µM (active),
CCOc1nc(F)cc2nc(S(=O)(=O)Nc3c(Cl)cccc3C(=O)OC)nn12,inactive,
Cc1cccc(C)c1C,inactive,
C=CC(=O)OCC(Br)CBr (stereo not given),inactive,
CCN(CCC#N)c1ccc(N=Nc2ccc([N+](=O)[O-])cc2)cc1,inactive,
CCSCC,inactive,
CCCCC/C=C\C=C\C(=O)OCC,71.5 µM (active),
CN1CCN(c2ccccc2/C=C2\SCCN(c3ccc(Cl)c(Cl)c3)C2=O)CC1,54.5 µM (active),
c1ccc2cc3c4ccccc4c4ccccc4c3cc2c1,inactive,
CCn1c2ccccc2c2ccccc21,inactive,
CC(C)(C)C1=CC(=O)C(C(C)(C)C)=CC1=O,inactive,

SMILES,Potency,"viability change, negative = cytotoxic"
COc1cc(OC)nc(NC(=O)NS(=O)(=O)Nc2ccccc2C(=O)N(C)C)n1,inactive,
Brc1cc(Br)cc(Br)c1,inactive,
O=C1OC(=O)c2cc(-c3ccc4c(c3)C(=O)OC4=O)ccc21,inactive,
Cc1ccc(C=O)cc1,inactive,
CCOC(=O)OC(=O)OCC,inactive,
Cc1ccc(C2OC[C@@H]3OC(c4ccc(C)cc4)O[C@H]([C@H](O)CO)[C@@H]3O2)cc1 (stereo not given in full),inactive,
CC(C)=CCC[C@H](C)CC=O,inactive,
CCNc1nc(NC(C)(C)C)nc(OC)n1,inactive,
Oc1ccc(C2(c3ccc(O)c(C4CCCCC4)c3)CCCCC2)cc1C1CCCCC1,61.1 µM (active),
C=CC(=O)O[C@H]1C[C@@H]2CC[C@@]1(C)C2(C)C,inactive,
CCc1cccc(C)c1N(C(=O)CS(=O)(=O)O)C(C)COC (stereo not given),inactive,
CCCCCCCCc1ccc(Nc2ccc(CCCCCCCC)cc2)cc1,inactive,
CCCCCCCCSCc1cc(C)c(O)c(CSCCCCCCCC)c1,inactive,
CCCCCCCCCCCCS(=O)(=O)Cl,,-1.38% [at 19 µM] (inactive)
Oc1ccc2c(c1)CCC2,inactive,
CCCCCCCCCCCCCCCCC(C(=O)O)C(O)(CC(=O)O)C(=O)O (stereo not given),inactive,
NC(=O)c1ccccc1Cl,inactive,
CCOC(=O)[C@H](C)O,inactive,
C=C(C)C1CCC(C)CC1O (stereo not given),inactive,
CC(CC(C)(C)C)CC(C)(C)CC(C)(C)C (stereo not given),inactive,
